Among the data in PubChem BioAssay (NCATS) are Potency values, retold here.

Test [1] deals with Endonuclease 4 (Escherichia coli (strain K12)) (UniProt P0A6C1). Nature of the test: Counterscreen for APE1 Inhibitors: qHTS Validation Assay for Inhibitors of Endonuclease IV (AID 1708). An outline of the steps: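 Enzyme (2 nM) + compound, 15 min RT; add 50 nM TAMRA/BHQ-2 THF-site dsDNA; kinetic read ex525/em598, 3 reads/60 s; activity = read 3 − read 1. Buffer Tris pH 7.5, 50 mM NaCl, 2 mM MgCl2, DTT, Tween-20.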
A general note: A counterscreen serves to expose hits that act by an unwanted route or on another target.

Test [2] is described as follows: qHTS for differential inhibitors of proliferation of Plasmodium falciparum line 3D7 (AID 1876). Further: potency means the concentration at half of the fitted maximal effect. For orientation: Quantitative high-throughput screening tests each substance at several concentrations.
A short description of test [3]: qHTS for differential inhibitors of proliferation of Plasmodium falciparum line D10 (AID 1877).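 Further: parasites grown with compound for 72 h before DNA staining.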 Further: potency means the concentration at half of the fitted maximal effect.
The nature of test [4]: qHTS for differential inhibitors of proliferation of Plasmodium falciparum line HB3 (AID 1886).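 Further: parasites grown with compound for 72 h before SYBR Green readout.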 Further: potency means the concentration at half of the fitted maximal effect. The following applies: Potency: Plasmodium falciparum HB3 proliferation inhibition.
The target in test [5] is Ferritin light chain (Equus caballus) (UniProt P02791). Nature of the test: qHTS Validation Assay for Identification of Novel General Anesthetics (AID 2323). Further: series mostly up to about 77 µM. The method, boiled down:
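Horse-spleen apoferritin (10 uM) in PBS with 50% saturated 1-aminoanthracene; compounds pin-transferred, 10 min at room temperature. Fluorescence read at 380/535 nm, normalized to free 1-AMA and 1-AMA/apoferritin values; four-parameter Hill fit.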

Test [6] in a line: Quantitative high throughput screen for delayed death inhibitors of the malarial parasite plastid, 96 hour incubation (AID 488745). Further: nearly all actives have a fitted effect of over 70% in size. Further: potency means the concentration at half of the fitted maximal effect. The method, boiled down: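 Readout is firefly luciferase luminescence from an integrated reporter in P. falciparum; lower signal marks inhibited growth. Cultures at 2% hematocrit and 0.1% parasitemia were treated with compound across two generations (96 h, 37 C, 5% CO2).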

Test [7] is described as follows: Quantitative high throughput screen for delayed death inhibitors of the malarial parasite plastid, 48 hour incubation (AID 488752). Further: nearly all actives have a fitted effect of over 65% in size. Further: potency means the concentration at half of the fitted maximal effect. The method, boiled down:
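First, compound was pinned into RPMI 1640 medium containing 0.5% Albumax. Next, reporter-parasite-infected erythrocytes were added to 2% hematocrit and 0.1% parasitemia. After 48 h at 37 C under 5% CO2, luciferase detection reagent was added and luminescence read.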

Test [8] in a line: qHTS for differential inhibitors of proliferation of Plasmodium falciparum line W2 (AID 1883).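 Further: parasites grown with compound for 72 h before lysis and staining.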 Further: potency means the concentration at half of the fitted maximal effect. The following applies: Potency: Plasmodium falciparum W2 proliferation inhibition.
Test [9] has as its target Voltage-gated inwardly rectifying potassium channel KCNH2 (Homo sapiens) (UniProt Q12809). The test can be described thus: qHTS Assay for Small Molecule Inhibitors of the Human hERG Channel Activity (AID 588834).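 Further: top concentration of the series differs between compounds; lower thallium flux fluorescence means stronger hERG block; nearly all actives have a fitted effect of over 50% in size.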 The method, boiled down: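 Thallium serves as surrogate for K+ influx through BacMam-delivered hERG in U2OS cells. Compounds are added for about 10 minutes after dye loading; stimulation buffer then starts flux, monitored kinetically on FDSS.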

SMILES strings stand for the structures. Records with an inconclusive call do not appear. Activity calls are given as the source filed them. The call rests on the fitted dose curve; in most records, active means well fitted curve in the direction sought with a large enough effect; inconclusive means small, poorly fitted or top-dose-only effect, or another doubt; inactive means no such curve, though single readings can be large; an effect the other way counts as inactive or inconclusive.

Chain of Ferritin light chain (Equus caballus) (P02791 2-175 limits assumed): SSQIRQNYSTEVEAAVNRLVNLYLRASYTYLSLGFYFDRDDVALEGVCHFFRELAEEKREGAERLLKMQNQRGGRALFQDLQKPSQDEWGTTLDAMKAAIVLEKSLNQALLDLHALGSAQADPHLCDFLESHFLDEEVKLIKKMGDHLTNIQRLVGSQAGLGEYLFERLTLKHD
Chain of Voltage-gated inwardly rectifying potassium channel KCNH2 (Homo sapiens) (Q12809 whole entry, looked up): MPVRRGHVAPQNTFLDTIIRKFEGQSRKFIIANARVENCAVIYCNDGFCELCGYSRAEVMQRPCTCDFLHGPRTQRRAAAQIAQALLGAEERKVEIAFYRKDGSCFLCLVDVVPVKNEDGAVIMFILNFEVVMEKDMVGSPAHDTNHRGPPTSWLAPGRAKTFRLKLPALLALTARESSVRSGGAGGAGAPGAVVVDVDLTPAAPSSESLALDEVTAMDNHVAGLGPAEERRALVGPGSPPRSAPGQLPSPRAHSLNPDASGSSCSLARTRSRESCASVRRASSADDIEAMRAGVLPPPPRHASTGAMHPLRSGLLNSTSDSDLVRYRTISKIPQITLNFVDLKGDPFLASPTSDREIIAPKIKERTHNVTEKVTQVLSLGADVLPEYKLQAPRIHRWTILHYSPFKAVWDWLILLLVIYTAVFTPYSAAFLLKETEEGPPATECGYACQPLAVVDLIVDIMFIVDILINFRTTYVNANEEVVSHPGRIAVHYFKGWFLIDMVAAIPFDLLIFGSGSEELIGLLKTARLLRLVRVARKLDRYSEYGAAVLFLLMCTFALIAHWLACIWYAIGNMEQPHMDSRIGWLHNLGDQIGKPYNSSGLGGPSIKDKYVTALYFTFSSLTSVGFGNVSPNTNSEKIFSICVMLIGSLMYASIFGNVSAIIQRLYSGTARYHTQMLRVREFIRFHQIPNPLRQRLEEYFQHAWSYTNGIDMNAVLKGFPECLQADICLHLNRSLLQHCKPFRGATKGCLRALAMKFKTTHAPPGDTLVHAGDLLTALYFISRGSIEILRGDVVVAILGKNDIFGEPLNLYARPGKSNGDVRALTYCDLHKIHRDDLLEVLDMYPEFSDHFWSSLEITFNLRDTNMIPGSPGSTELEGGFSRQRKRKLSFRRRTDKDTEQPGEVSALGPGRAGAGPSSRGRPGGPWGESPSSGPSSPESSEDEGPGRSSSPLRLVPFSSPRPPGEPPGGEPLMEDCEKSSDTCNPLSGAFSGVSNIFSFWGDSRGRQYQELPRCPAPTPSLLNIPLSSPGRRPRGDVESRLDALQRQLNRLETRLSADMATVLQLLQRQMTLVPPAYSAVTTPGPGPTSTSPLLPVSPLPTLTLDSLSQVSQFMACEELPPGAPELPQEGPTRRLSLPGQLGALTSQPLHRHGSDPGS

Take `CCCN1CCC[C@@H]2Cc3n[nH]cc3C[C@H]21`: the Potency result in test [1], in [2], in test [3], in test [4], in test [5] and in test [6] was “inactive” throughout. Also, the Potency result in test [7] is “inactive”.

Consider `COC(=O)C(N)CCCN=C(N)N[N+](=O)[O-]` (stereo not given), for which the Potency result in test [2], in test [3], in test [8], in [4], in test [5] and in test [6] was “inactive” throughout. Moreover, the Potency result in test [7] and in test [9] was “inactive” each time.

For `C[C@H]1OC[C@@H](C[N+](C)(C)C)O1`, the Potency result in [1], in [2], in test [3], in [8], in test [4] and in test [5] was “inactive” each time. The Potency result in test [6], in [7] and in test [9] was “inactive” each time.

For the compound `CN1CCC23CCCC[C@H]2C1Cc1ccc(O)cc13` (stereo not given in full), the Potency entry in test [2], in [3], in [4], in test [5], in test [6] and in test [7] was “inactive” in each case. For the same compound, the Potency in test [8] was 1.58 µM (active).

For the compound `C[C@H]1C2Cc3ccc(O)cc3[C@]1(C)CCN2CC1CC1`, the Potency result in test [1], in test [2], in test [3], in test [4], in test [5] and in [6] was “inactive” each time. Also, the Potency result in test [7] and in test [9] was “inactive” throughout. Also, the Potency in test [8] is 2.82 µM (active).

With `NNCc1cccc(O)c1`, the Potency entry in [1], in test [5] and in test [9] was “inactive” throughout. Further, the Potency in test [2] is 12.6 µM (active); in test [3], 14.1 µM (active); in test [8], 12.6 µM (active); in test [4] it was 14.1 µM (active); in test [7], 7.38 µM (active).

With `COc1ccc2c(c1O)-c1cccc3c1C(C2)N(C)CC3` (stereo not given), the Potency entry in test [1], in test [5] and in [6] was “inactive” each time. Moreover, the Potency in [2] is 10 µM (active); in test [3], 14.1 µM (active); in test [8], 7.94 µM (active); in test [4], 12.6 µM (active).

As to `CCCN1CCCC(c2cccc(O)c2)C1` (stereo not given), the Potency entry in test [1], in test [2], in [3], in [4], in [5] and in test [6] was “inactive” throughout. In addition, the Potency entry in test [7] and in [9] was “inactive” in each case. The Potency in [8] was 8.91 µM (active).

As to `COc1cc(C[C@@H](C)N)c(OC)cc1I`, the Potency entry in test [1], in test [2], in test [3], in test [4], in [5] and in [6] was “inactive” throughout. Besides, the Potency result in test [7] and in test [9] was “inactive” in each case. Also, the Potency in test [8] is 3.98 µM (active).

On to `CCN(CC)C(=O)N[C@@H]1C[C@@H]2c3cccc4[nH]cc(c34)C[C@H]2N(C)C1`, for which the Potency was 0.398 µM (active) in [2], 0.891 µM (active) in [8], 0.891 µM (active) in [4] and 1.17 µM (active) in [6]. Further, the Potency entry in [5] was “inactive”.

With `CC(C)(O)C1C2OC(=O)C1[C@]1(O)C[C@H]3O[C@]34C(=O)O[C@H]2[C@]14C` (stereo not given in full) (tested in a mixture with another compound), the Potency entry in test [2], in [3], in test [8], in test [4], in [5] and in test [6] was “inactive” each time. In addition, in test [7], the Potency entry is “inactive”.
